# Laboratory results published in the supplement of paper PMC12494721.
# Where a name gives a salt, the structure may show the parent alone.
# How the values were obtained:
# Conditions in all cases: incubation time: 27 h, anaerobic, 37 °C;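 for the amine columns active = adjusted P below 0.05 in both replicates with a change the same way and a mean fold change under 0.8 or over 1.25; inactive = the rest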
# [1] = system: Clostridium sporogenes DSM 1664; assay: growth (OD595) fold change vs plate DMSO controls (fold change (ratio)); higher = more growth
# Method in brief: (§1)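 Shaken 96-well cultures in mGAM, grown anaerobically for 27 h at 37 °C, were read at 595 nm. OD came from blank-subtracted readings, corrected for background with 20 µM compound solutions in water and scaled by a calibration factor of 5. Growth is the fold change versus the plate's median DMSO control. Values average 2 biological replicates, and any fold change above 1.5 is NA.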
# Escherichia coli IAI1 [2] = assay: as above
# Method in brief: as §1
# [3] = system: Klebsiella aerogenes DSM 30053; assay: as above
# Method in brief: as §1
# [4] = system: Ruminococcus gnavus DSM 108212; assay: as above
# Method in brief: as §1
# [5] = system: Klebsiella aerogenes DSM 30053; assay: fold change of Histamine concentration vs plate DMSO controls (fold change (ratio)); higher = more amine produced, active = hit call of the paper (significant change in both replicates, either direction)
# Method in brief: (§2)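 Amine values are fold changes relative to DMSO-only wells on the same plate. They derive from 27 h, 37 °C anaerobic mGAM cultures of four gut bacterial strains in 80 µL wells, dosed at 20 µM final, or 50 µM final for sweeteners. Extraction of the whole culture, LC–triple-quadrupole MS in dynamic MRM mode, external calibration curves and within-batch drift correction were used, with 2 biological replicates averaged.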
# [6] = system: Clostridium sporogenes DSM 1664; assay: fold change of Tryptamine concentration vs plate DMSO controls (fold change (ratio)); higher = more amine produced, active = hit call of the paper (significant change in both replicates, either direction)
# Method in brief: as §2
# [7] = system: Ruminococcus gnavus DSM 108212; assay: as above
# Method in brief: as §2
# Escherichia coli IAI1 [8] = assay: fold change of Putrescine concentration vs plate DMSO controls (fold change (ratio)); higher = more amine produced, active = hit call of the paper (significant change in both replicates, either direction)
# Method in brief: as §2
# [9] = system: Klebsiella aerogenes DSM 30053; assay: as above
# Method in brief: as §2
# Escherichia coli IAI1 [10] = assay: fold change of Cadaverine concentration vs plate DMSO controls (fold change (ratio)); higher = more amine produced, active = hit call of the paper (significant change in both replicates, either direction)
# Method in brief: as §2
# [11] = system: Klebsiella aerogenes DSM 30053; assay: as above
# Method in brief: as §2
# [12] = system: Ruminococcus gnavus DSM 108212; assay: fold change of 2-Phenylethylamine concentration vs plate DMSO controls (fold change (ratio)); higher = more amine produced, active = hit call of the paper (significant change in both replicates, either direction)
# Method in brief: as §2
compound,measurement,setting,value
CCN(CC)CC(=O)Nc1c(C)cccc1C [Lidocaine hydrochloride] (20 µM),growth,[1],0.845
same,growth,Escherichia coli IAI1 [2],0.973
same,growth,[3],0.979
same,growth,[4],0.66
same,fold change of Histamine concentration,[5],1.08 (inactive)
same,fold change of Tryptamine concentration,[6],1.01 (inactive)
same,fold change of Tryptamine concentration,[7],1.01 (inactive)
same,fold change of Putrescine concentration,Escherichia coli IAI1 [8],0.95 (inactive)
same,fold change of Putrescine concentration,[9],1.01 (inactive)
same,fold change of Cadaverine concentration,Escherichia coli IAI1 [10],0.975 (inactive)
same,fold change of Cadaverine concentration,[11],0.988 (inactive)
same,fold change of 2-Phenylethylamine concentration,[12],1.05 (inactive)
N=C(N)NC(=O)Cc1c(Cl)cccc1Cl [Guanfacine hydrochloride] (20 µM),growth,[1],0.939
same,growth,Escherichia coli IAI1 [2],0.961
same,growth,[3],1.03
same,growth,[4],0.811
same,fold change of Histamine concentration,[5],0.903 (inactive)
same,fold change of Tryptamine concentration,[6],0.953 (inactive)
same,fold change of Tryptamine concentration,[7],1.01 (inactive)
same,fold change of Putrescine concentration,Escherichia coli IAI1 [8],1.02 (inactive)
same,fold change of Putrescine concentration,[9],0.99 (inactive)
same,fold change of Cadaverine concentration,Escherichia coli IAI1 [10],1.01 (inactive)
same,fold change of Cadaverine concentration,[11],1.01 (inactive)
same,fold change of 2-Phenylethylamine concentration,[12],1.02 (inactive)
C#C[C@]1(O)CC[C@H]2[C@@H]3CCC4=CCCC[C@@H]4[C@H]3CC[C@@]21C [Lynestrenol] (20 µM),growth,[1],0.94
same,growth,Escherichia coli IAI1 [2],1.17
same,growth,[3],1.02
same,fold change of Histamine concentration,[5],1.06 (inactive)
same,fold change of Tryptamine concentration,[6],0.947 (inactive)
same,fold change of Tryptamine concentration,[7],0.985 (inactive)
same,fold change of Putrescine concentration,Escherichia coli IAI1 [8],1.13 (inactive)
same,fold change of Putrescine concentration,[9],1.02 (inactive)
same,fold change of Cadaverine concentration,Escherichia coli IAI1 [10],0.997 (inactive)
same,fold change of Cadaverine concentration,[11],0.989 (inactive)
same,fold change of 2-Phenylethylamine concentration,[12],1.01 (inactive)
COC(=O)Nc1nc2ccc(SC(C)C)cc2[nH]1 [Methiazole] (20 µM),growth,[1],0.921
same,growth,Escherichia coli IAI1 [2],1
same,growth,[3],1.24
same,growth,[4],1.08
same,fold change of Histamine concentration,[5],0.952 (inactive)
same,fold change of Tryptamine concentration,[6],1.04 (inactive)
same,fold change of Tryptamine concentration,[7],0.938 (inactive)
same,fold change of Putrescine concentration,Escherichia coli IAI1 [8],0.996 (inactive)
same,fold change of Putrescine concentration,[9],1.01 (inactive)
same,fold change of Cadaverine concentration,Escherichia coli IAI1 [10],1.04 (inactive)
same,fold change of Cadaverine concentration,[11],1.02 (inactive)
same,fold change of 2-Phenylethylamine concentration,[12],0.929 (inactive)
CC(C)(C)CC(C)(C)c1ccc(OCCOCC[N+](C)(C)Cc2ccccc2)cc1 [Benzethonium chloride] (20 µM),growth,[1],0.869
same,growth,Escherichia coli IAI1 [2],0.964
same,growth,[3],1.02
same,fold change of Histamine concentration,[5],1.07 (inactive)
same,fold change of Tryptamine concentration,[6],0.956 (inactive)
same,fold change of Tryptamine concentration,[7],0.866 (inactive)
same,fold change of Putrescine concentration,Escherichia coli IAI1 [8],0.975 (inactive)
same,fold change of Putrescine concentration,[9],1.01 (inactive)
same,fold change of Cadaverine concentration,Escherichia coli IAI1 [10],1.02 (inactive)
same,fold change of Cadaverine concentration,[11],0.988 (inactive)
same,fold change of 2-Phenylethylamine concentration,[12],0.895 (inactive)
CC(N)C12CC3CC(CC(C3)C1)C2 (stereo not drawn) [Rimantadine hydrochloride] (20 µM),growth,[1],0.858
same,growth,Escherichia coli IAI1 [2],0.975
same,growth,[3],0.955
same,growth,[4],0.786
same,fold change of Histamine concentration,[5],1.01 (inactive)
same,fold change of Tryptamine concentration,[6],0.984 (inactive)
same,fold change of Tryptamine concentration,[7],1 (inactive)
same,fold change of Putrescine concentration,Escherichia coli IAI1 [8],0.947 (inactive)
same,fold change of Putrescine concentration,[9],1.01 (inactive)
same,fold change of Cadaverine concentration,Escherichia coli IAI1 [10],1.01 (inactive)
same,fold change of Cadaverine concentration,[11],0.994 (inactive)
same,fold change of 2-Phenylethylamine concentration,[12],0.987 (inactive)
Cc1cc(C(C)(C)CC(C)(C)C)ccc1OCCOCC[N+](C)(C)Cc1ccccc1 [Methyl benzethonium chloride] (20 µM),growth,[1],0.896
same,growth,Escherichia coli IAI1 [2],1.13
same,growth,[3],1.04
same,fold change of Histamine concentration,[5],1.11 (inactive)
same,fold change of Tryptamine concentration,[6],0.948 (inactive)
same,fold change of Tryptamine concentration,[7],0.726 (active)
same,fold change of Putrescine concentration,Escherichia coli IAI1 [8],1.05 (inactive)
same,fold change of Putrescine concentration,[9],1.01 (inactive)
same,fold change of Cadaverine concentration,Escherichia coli IAI1 [10],1.04 (inactive)
same,fold change of Cadaverine concentration,[11],0.985 (inactive)
same,fold change of 2-Phenylethylamine concentration,[12],0.803 (inactive)
COc1cc([S+](C)[O-])ccc1-c1nc2cccnc2[nH]1 (stereo not drawn) [Sulmazole] (20 µM),growth,[1],0.885
same,growth,Escherichia coli IAI1 [2],0.999
same,growth,[3],0.98
same,growth,[4],1.1
same,fold change of Histamine concentration,[5],0.922 (inactive)
same,fold change of Tryptamine concentration,[6],0.944 (inactive)
same,fold change of Tryptamine concentration,[7],1.19 (inactive)
same,fold change of Putrescine concentration,Escherichia coli IAI1 [8],0.951 (inactive)
same,fold change of Putrescine concentration,[9],0.952 (inactive)
same,fold change of Cadaverine concentration,Escherichia coli IAI1 [10],1.02 (inactive)
same,fold change of Cadaverine concentration,[11],1.05 (inactive)
same,fold change of 2-Phenylethylamine concentration,[12],1.38 (inactive)
C#CCN[C@@H]1CCc2ccccc21 [Rasagiline] (20 µM),growth,[1],0.963
same,growth,Escherichia coli IAI1 [2],0.959
same,growth,[3],0.993
same,growth,[4],0.87
same,fold change of Histamine concentration,[5],1.02 (inactive)
same,fold change of Tryptamine concentration,[6],1.03 (inactive)
same,fold change of Tryptamine concentration,[7],1.02 (inactive)
same,fold change of Putrescine concentration,Escherichia coli IAI1 [8],0.965 (inactive)
same,fold change of Putrescine concentration,[9],0.981 (inactive)
same,fold change of Cadaverine concentration,Escherichia coli IAI1 [10],1.02 (inactive)
same,fold change of Cadaverine concentration,[11],0.974 (inactive)
same,fold change of 2-Phenylethylamine concentration,[12],1.03 (inactive)
O=C(NCCNCC(O)COc1ccc(O)cc1)N1CCOCC1 (stereo not drawn) [Xamoterol hemifumarate] (20 µM),growth,[1],1.1
same,growth,Escherichia coli IAI1 [2],0.989
same,growth,[3],0.983
same,growth,[4],1
same,fold change of Histamine concentration,[5],1.06 (inactive)
same,fold change of Tryptamine concentration,[6],0.992 (inactive)
same,fold change of Tryptamine concentration,[7],0.889 (inactive)
same,fold change of Putrescine concentration,Escherichia coli IAI1 [8],1.03 (inactive)
same,fold change of Putrescine concentration,[9],1.03 (inactive)
same,fold change of Cadaverine concentration,Escherichia coli IAI1 [10],1 (inactive)
same,fold change of Cadaverine concentration,[11],0.986 (inactive)
same,fold change of 2-Phenylethylamine concentration,[12],0.868 (inactive)
CO[C@@]1(NC(=O)CSCC#N)C(=O)N2C(C(=O)O)=C(CSc3nnnn3C)CS[C@@H]21 [Cefmetazole sodium salt] (20 µM),growth,[1],0
same,growth,Escherichia coli IAI1 [2],0.0115
same,growth,[3],1.16
same,fold change of Histamine concentration,[5],1.12 (inactive)
same,fold change of Tryptamine concentration,[6],0.0521 (active)
same,fold change of Tryptamine concentration,[7],0.978 (inactive)
same,fold change of Putrescine concentration,Escherichia coli IAI1 [8],0.284 (active)
same,fold change of Putrescine concentration,[9],1.05 (inactive)
same,fold change of Cadaverine concentration,Escherichia coli IAI1 [10],0.941 (inactive)
same,fold change of Cadaverine concentration,[11],1.03 (inactive)
same,fold change of 2-Phenylethylamine concentration,[12],1.13 (inactive)
